Laboratory results reported in publication PMC5540273 (PLoS ONE, 2017).
Where “and” joins values, the source holds several entries; their conditions need not be identical. Equal values may be shown once. Read-outs that look alike come from different tables or passages of the source.

Tests used:
[1] = test system: PAK4; conditions: concentration: 1 μM, replicates: in singlicate, n = 1
[2] = test system: PAK6; conditions: concentration: 1 μM, replicates: in singlicate, n = 1
[3] = test system: PAK7; conditions: concentration: 1 μM, replicates: in singlicate; n = 1
[4] = test system: T1, PCTK1; conditions: concentration: 1 μM, replicates: in singlicate; n = 1
T1 construct: gene CDK16

[5] = test system: T2, PCTK2; conditions: concentration: 1 μM, replicates: in singlicate, n = 1
T2 construct: gene CDK17

[6] = test system: T3, PCTK3; conditions: concentration: 1 μM, replicates: in singlicate, n = 1
T3 construct: gene CDK18

[7] = test system: PDGFRA; conditions: concentration: 1 μM, replicates: in singlicate, n = 1
[8] = test system: PDGFRB; conditions: concentration: 1 μM, replicates: in singlicate, n = 1
[9] = test system: PDPK1; conditions: concentration: 1 μM, replicates: in singlicate, n = 1
[10] = test system: PFTAIRE2; conditions: concentration: 1 μM, replicates: in singlicate, n = 1
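Further: KINOMEscan kinase panel screen.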

Row | SMILES | %Inh [1] [%] | %Inh [2] [%] | %Inh [3] [%] | %Inh [4] [%] | %Inh [5] [%] | %Inh [6] [%] | %Inh [7] [%] | %Inh [8] [%] | %Inh [9] [%] | %Inh [10] [%] | %Inh ([1]; 1 µM) | %Inh ([2]; 1 µM) | %Inh ([5]; 1 µM) | %Inh ([6]; 1 µM) | %Inh ([7]; 1 µM) | %Inh ([8]; 1 µM) | %Inh ([9]; 1 µM) | %Inh ([10]; 1 µM)
1 | NS(=O)(=O)c1cccc(-c2ccc3ncc(N4CCOCC4)nc3c2)c1 [GSK1535721] | 5 | 0 | 26 | 0 | 18 | 0 | 21 | 21 | 0 | 5 |  |  |  |  |  |  |  | 
2 | CC(C)(C)n1cnc2c(N)ncnc21 [SKF-97359] | 21 | 0 | 6 | 0 | 0 | 0 | 0 | 0 | 0 | 8 |  |  |  |  |  |  |  | 
3 | COc1ccc(Nc2ncc(C#N)c(Nc3ccccc3C(N)=O)n2)cc1N1CCN(C)CC1.Cl [GSK1558669] | 99.2 | 93.9 | 99.9 | 99.2 | 98.2 | 88 | 97.9 | 100 | 37 | 97.6 |  |  |  |  |  |  |  | 
4 | Cc1cccc(Cn2ccn3c(=O)cc(N4CCOCC4)nc23)c1 [GSK2297542] | 25 | 53 | 22 | 6 | 16 | 19 | 0 | 40 | 11 | 27 |  |  |  |  |  |  |  | 
5 | CN1c2ccc(CNc3ccc(F)cc3)cc2-c2c(cnn2C)S1(=O)=O | 0 | 0 | 0 | 0 | 0 | 0 | 0 | 0 | 12 | 0 |  |  |  |  |  |  |  | 
6 | COc1ccc(Nc2nccc(N3CCC(NC(=O)Nc4cccc(C(C)=O)c4)C3)n2)cc1 (stereo not shown) [GSK1379731] | 0 | 13 | 0 | 9 | 0 | 18 | 0 | 38 | 7 | 9 |  |  |  |  |  |  |  | 
7 | O=c1cc(N2CCOCC2)nc2n(Cc3cccc(C(F)(F)F)c3)ccn12 [GSK2297543] | 0 | 0 | 0 | 6 | 0 | 1 | 11 | 22 | 0 | 17 |  |  |  |  |  |  |  | 
8 | Cl.Cl.Cl.Fc1ccc(-c2ncn(C3CCNCC3)c2-c2ccnc(Nc3ccccc3)n2)cc1 [SB-238039] |  |  | 10 | 0 |  |  |  |  |  |  | 9% and 12% | 0% and 11% | 0% and 4% | 0% and 6% | 0% and 26% | 52% and 13% | 6% and 0% | 0% and 21%
9 | CCCCCc1nc2c(N)ncnc2n1CCCCC [SKF-97255] | 6 | 0 | 0 | 0 | 0 | 0 | 0 | 73 | 0 | 0 |  |  |  |  |  |  |  | 
10 | NS(=O)(=O)c1cccc(-c2ccc3nccc(-c4cccc(S(N)(=O)=O)c4)c3c2)c1 [GW867253] | 0 | 0 | 6 | 0 | 0 | 0 | 0 | 1 | 0 | 19 |  |  |  |  |  |  |  | 
